Targets with a hit are over-represented here; the source holds about 7,900 in all. About 0.6% of all pairs of compound and target were hits. A number with no mark means an inactive call.
Assays:
Assay in all cases: log2 fold change, soluble protein after heating vs DMSO (PISA); higher = thermal stabilisation; K562 cells, 10 uM, 30 min; active = over 0.2 and 3.5 SD of the protein, either way, in both replicates (recomputed)
bafetinib = compound: Cc1ccc(NC(=O)c2ccc(CN3CC[C@H](N(C)C)C3)c(C(F)(F)F)c2)cc1Nc1nccc(-c2cncnc2)n1 [bafetinib]
Outline: (§1)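 Aliquots of K562 cells (2×10^6 cells/mL) treated with 10 μM compound for 30 min were heated for 3 min over 48°C-58°C. After pooling and extraction in PBS with 0.5% NP-40 at 4°C, soluble protein from a 21,000xg, 90 min spin was quantified by TMTpro 16plex LC-MS/MS with channel sums equalised. Thermal stability is expressed against control samples, from duplicates, as a log2 fold change.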

[1] = compound: Cc1cccc(CC(=O)N2CCc3c2ccc(-c2cn(C)c4ncnc(N)c24)c3F)n1
Outline: as §1

nilotinib = compound: Cc1cn(-c2cc(NC(=O)c3ccc(C)c(Nc4nccc(-c5cccnc5)n4)c3)cc(C(F)(F)F)c2)cn1 [nilotinib]
Outline: as §1

[2] = compound: Cc1nc(Nc2n[nH]c3c2CN(C(=O)N[C@H](CN(C)C)c2ccccc2)C3(C)C)c2sccc2n1
Outline: as §1

dasatinib = compound: Cc1nc(Nc2ncc(C(=O)Nc3c(C)cccc3Cl)s2)cc(N2CCN(CCO)CC2)n1 [dasatinib]
Outline: as §1

[3] = compound: Cc1ncc(-c2ccnc(Nc3ccc(S(C)(=O)=O)cc3)n2)n1C(C)C
Outline: as §1

[4] = compound: Cn1cc(-c2ccc3c(c2)CCN3C(=O)Cc2cccc(C(F)(F)F)c2)c2c(N)ncnc21
Outline: as §1

[5] = compound: Cn1cc(-c2ccc3nnc(C(F)(F)c4ccc5ncccc5c4)n3n2)cn1
Outline: as §1

tipifarnib = compound: Cn1cncc1[C@@](N)(c1ccc(Cl)cc1)c1ccc2c(c1)c(-c1cccc(Cl)c1)cc(=O)n2C [tipifarnib]
Outline: as §1

mubritinib = compound: FC(F)(F)c1ccc(/C=C/c2nc(COc3ccc(CCCCn4ccnn4)cc3)co2)cc1 [mubritinib]
Outline: as §1

[6] = compound: NC(=O)Nc1cc(-c2cccc(F)c2)sc1C(=O)N[C@H]1CCCNC1
Outline: as §1

[7] = compound: NC(=O)c1cnc(N[C@@H]2CCCC[C@@H]2N)nc1Nc1cccc(-n2nccn2)c1
Outline: as §1

[8] = compound: NC1(c2ccc(-c3nc4ccn5c(=O)[nH]nc5c4cc3-c3ccccc3)cc2)CCC1
Outline: as §1

[9] = compound: NCC(=O)Nc1ccc(-n2nc(C(F)(F)F)cc2-c2ccc3c(ccc4ccccc43)c2)cc1
Outline: as §1

entinostat = compound: Nc1ccccc1NC(=O)c1ccc(CNC(=O)OCc2cccnc2)cc1 [entinostat]
Outline: as §1

vorinostat = compound: O=C(CCCCCCC(=O)Nc1ccccc1)NO [vorinostat]
Outline: as §1

citarinostat = compound: O=C(CCCCCCNC(=O)c1cnc(N(c2ccccc2)c2ccccc2Cl)nc1)NO [citarinostat]
Outline: as §1

silmitasertib = compound: O=C(O)c1ccc2c(c1)nc(Nc1cccc(Cl)c1)c1ccncc12 [silmitasertib]
Outline: as §1

[10] = compound: O=C1NC(=O)C(c2cnc3ccccn23)=C1c1cn2c3c(cc(F)cc13)CN(C(=O)N1CCCCC1)CC2
Outline: as §1

[11] = compound: c1cc(OCCN2CCCCC2)cc(-c2n[nH]c3ccc(-c4nnc[nH]4)cc23)c1
Outline: as §1

UniProt Q9P2P6, sequence (Q9P2P6 whole entry, looked up): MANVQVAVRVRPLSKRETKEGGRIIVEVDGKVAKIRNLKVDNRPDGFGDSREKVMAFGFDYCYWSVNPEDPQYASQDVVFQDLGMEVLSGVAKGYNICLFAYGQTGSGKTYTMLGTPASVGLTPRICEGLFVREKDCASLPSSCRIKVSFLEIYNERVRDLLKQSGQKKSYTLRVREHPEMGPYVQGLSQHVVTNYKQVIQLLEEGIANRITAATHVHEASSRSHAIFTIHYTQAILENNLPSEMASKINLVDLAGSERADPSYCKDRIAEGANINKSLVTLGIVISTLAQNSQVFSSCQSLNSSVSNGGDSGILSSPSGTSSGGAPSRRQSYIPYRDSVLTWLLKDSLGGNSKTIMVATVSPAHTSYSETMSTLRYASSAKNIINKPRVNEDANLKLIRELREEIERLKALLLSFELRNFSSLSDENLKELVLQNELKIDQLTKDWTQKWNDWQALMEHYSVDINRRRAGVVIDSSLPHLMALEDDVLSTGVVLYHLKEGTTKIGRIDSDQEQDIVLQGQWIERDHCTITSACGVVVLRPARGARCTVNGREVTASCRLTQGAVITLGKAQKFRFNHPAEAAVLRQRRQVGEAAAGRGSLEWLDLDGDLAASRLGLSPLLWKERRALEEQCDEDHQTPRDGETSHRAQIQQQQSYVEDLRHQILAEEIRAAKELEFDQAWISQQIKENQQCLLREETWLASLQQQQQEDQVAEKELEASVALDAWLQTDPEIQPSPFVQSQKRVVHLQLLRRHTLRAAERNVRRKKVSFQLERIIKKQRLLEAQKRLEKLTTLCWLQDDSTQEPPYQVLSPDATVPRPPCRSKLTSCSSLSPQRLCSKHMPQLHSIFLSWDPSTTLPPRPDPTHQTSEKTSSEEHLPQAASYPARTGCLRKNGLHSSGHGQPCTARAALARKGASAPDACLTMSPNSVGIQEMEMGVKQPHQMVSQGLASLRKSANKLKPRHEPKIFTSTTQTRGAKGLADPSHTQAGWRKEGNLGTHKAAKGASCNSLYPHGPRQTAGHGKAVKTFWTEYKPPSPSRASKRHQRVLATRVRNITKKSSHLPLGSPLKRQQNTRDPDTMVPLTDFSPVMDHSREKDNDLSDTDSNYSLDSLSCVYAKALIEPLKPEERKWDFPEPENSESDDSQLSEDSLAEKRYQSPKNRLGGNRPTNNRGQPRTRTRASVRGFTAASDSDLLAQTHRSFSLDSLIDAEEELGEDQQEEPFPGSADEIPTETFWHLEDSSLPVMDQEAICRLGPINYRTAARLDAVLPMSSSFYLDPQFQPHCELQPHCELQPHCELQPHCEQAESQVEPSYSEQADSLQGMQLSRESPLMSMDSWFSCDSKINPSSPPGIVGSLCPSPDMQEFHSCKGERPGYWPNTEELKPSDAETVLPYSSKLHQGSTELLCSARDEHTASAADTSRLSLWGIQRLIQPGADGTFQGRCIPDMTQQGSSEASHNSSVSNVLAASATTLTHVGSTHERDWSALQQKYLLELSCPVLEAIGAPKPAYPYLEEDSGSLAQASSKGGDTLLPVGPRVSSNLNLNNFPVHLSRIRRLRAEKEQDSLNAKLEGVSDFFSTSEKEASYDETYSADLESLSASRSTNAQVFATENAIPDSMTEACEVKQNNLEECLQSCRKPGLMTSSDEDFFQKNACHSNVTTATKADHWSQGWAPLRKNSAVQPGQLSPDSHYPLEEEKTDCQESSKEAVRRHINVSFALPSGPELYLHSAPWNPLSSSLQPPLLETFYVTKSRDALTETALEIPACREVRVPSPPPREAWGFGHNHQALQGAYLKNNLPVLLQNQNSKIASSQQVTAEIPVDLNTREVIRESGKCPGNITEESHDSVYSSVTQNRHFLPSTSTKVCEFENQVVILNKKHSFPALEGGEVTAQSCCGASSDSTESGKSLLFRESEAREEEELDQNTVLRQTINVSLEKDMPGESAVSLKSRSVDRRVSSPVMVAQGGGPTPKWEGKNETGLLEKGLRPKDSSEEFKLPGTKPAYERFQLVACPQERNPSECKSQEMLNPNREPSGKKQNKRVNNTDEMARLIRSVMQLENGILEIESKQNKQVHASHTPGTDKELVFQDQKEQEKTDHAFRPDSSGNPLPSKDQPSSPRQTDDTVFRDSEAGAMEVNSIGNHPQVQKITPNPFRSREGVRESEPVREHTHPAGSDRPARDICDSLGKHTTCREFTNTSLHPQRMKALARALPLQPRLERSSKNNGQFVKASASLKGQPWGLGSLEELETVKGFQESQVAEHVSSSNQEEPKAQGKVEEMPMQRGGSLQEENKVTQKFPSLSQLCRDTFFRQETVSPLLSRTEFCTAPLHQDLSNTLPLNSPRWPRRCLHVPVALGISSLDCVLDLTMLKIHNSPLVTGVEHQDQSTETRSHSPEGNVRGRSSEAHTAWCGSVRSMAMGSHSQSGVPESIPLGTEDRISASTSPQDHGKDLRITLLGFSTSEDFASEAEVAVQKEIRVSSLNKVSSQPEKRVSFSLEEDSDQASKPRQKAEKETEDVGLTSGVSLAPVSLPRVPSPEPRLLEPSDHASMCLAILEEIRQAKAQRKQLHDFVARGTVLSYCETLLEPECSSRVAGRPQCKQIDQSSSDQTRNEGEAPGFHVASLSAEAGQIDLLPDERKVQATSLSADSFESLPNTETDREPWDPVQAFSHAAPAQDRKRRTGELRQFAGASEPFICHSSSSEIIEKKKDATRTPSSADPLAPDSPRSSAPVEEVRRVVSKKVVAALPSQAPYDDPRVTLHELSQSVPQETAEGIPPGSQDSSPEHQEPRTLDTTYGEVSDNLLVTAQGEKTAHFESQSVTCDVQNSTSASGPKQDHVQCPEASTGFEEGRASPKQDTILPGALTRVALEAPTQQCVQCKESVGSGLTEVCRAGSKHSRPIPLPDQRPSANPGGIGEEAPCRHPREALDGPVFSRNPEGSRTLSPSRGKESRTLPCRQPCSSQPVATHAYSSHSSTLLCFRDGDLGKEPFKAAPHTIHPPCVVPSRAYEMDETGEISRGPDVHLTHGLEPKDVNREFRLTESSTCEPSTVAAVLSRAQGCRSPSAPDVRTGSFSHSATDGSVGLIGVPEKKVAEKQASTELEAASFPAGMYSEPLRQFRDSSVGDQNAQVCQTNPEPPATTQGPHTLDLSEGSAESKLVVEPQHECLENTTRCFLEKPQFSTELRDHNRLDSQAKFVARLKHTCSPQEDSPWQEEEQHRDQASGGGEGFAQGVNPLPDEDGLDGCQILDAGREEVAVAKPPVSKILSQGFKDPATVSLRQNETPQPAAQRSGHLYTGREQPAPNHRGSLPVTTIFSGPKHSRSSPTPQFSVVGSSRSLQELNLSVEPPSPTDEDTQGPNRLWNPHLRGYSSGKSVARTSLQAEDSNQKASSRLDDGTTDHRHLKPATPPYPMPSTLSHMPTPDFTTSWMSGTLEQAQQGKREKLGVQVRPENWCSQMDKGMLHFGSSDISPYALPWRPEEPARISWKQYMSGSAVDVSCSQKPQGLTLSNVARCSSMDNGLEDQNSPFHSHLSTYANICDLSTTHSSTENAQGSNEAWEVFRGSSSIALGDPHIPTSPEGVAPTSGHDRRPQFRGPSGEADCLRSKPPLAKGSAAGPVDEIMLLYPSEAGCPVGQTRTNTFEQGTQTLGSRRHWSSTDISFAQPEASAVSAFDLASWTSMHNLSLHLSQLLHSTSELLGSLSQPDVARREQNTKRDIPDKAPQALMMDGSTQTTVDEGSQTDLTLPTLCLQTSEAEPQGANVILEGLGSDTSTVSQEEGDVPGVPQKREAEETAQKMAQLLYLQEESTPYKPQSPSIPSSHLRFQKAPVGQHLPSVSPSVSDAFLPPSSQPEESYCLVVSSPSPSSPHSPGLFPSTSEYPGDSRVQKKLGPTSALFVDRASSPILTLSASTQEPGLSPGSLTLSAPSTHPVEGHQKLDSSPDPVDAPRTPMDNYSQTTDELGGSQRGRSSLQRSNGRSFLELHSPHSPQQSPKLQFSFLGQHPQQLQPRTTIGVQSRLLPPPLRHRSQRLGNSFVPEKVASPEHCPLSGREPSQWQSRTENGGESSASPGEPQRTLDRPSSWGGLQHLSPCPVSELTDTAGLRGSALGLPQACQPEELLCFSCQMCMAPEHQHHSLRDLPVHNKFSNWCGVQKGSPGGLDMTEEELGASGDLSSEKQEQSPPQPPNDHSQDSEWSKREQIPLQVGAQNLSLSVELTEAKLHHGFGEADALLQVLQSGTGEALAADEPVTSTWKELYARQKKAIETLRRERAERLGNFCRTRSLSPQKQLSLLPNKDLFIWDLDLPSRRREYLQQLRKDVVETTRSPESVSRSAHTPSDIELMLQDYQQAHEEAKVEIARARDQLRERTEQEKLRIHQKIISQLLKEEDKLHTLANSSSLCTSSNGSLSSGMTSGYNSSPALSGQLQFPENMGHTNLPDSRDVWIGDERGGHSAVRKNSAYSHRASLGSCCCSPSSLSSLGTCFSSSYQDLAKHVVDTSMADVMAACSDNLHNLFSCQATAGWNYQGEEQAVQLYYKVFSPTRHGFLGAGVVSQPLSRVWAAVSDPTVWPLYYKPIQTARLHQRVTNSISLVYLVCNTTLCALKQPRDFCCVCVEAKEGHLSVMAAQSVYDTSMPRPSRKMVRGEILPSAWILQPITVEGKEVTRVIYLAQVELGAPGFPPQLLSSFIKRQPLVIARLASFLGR
UniProt O95772, sequence (O95772 whole entry, looked up): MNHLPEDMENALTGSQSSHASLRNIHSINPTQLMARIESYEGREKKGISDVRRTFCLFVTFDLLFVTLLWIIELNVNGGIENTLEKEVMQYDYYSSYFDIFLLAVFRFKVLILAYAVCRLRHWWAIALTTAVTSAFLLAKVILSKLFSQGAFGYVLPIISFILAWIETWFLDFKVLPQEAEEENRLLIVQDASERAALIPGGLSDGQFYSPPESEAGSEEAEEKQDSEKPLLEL
UniProt Q01130, sequence (Q01130 whole entry, looked up): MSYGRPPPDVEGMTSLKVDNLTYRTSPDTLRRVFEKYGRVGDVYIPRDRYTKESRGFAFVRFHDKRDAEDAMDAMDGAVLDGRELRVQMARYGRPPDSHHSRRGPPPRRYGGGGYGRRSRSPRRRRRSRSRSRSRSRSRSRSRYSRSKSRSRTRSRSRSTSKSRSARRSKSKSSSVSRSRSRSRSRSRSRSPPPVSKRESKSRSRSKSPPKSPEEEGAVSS

Target	log2 fold change (bafetinib)	log2 fold change [1]	log2 fold change (nilotinib)	log2 fold change [2]	log2 fold change (dasatinib)	log2 fold change [3]	log2 fold change [4]	log2 fold change [5]	log2 fold change (tipifarnib)	log2 fold change (mubritinib)	log2 fold change [6]	log2 fold change [7]	log2 fold change [8]	log2 fold change [9]	log2 fold change (entinostat)	log2 fold change (vorinostat)	log2 fold change (citarinostat)	log2 fold change (silmitasertib)	log2 fold change [10]	log2 fold change [11]
TBC1D5 isoform 2 (UniProt Q92609)	-0.126	0.017	-0.076	-0.052	-0.232	0.007	-0.067	-0.005	-0.177	-0.017	-0.006	-0.103	-0.233	-0.058	0.029	0.086	0.111	0.031	-0.076	-0.094
SRSF2 (UniProt Q01130)	0.02	-0.062	0.007	-0.541 (active)	0.074	0.034	-0.058	0	0.085	-0.011	-0.056	0.04	0.139	-0.006	-0.067	-0.057	-0.04	-0.062	0.059	-0.081
STARD9 (UniProt Q9P2P6)	0.012	-0.029	0.016	0.157	0.091	0.002	0.076	0.047	0.07	0.129	-0.179	-0.029	0.058	0.073	0.007	0	-0.026	0.025	-0.048	0.028
STAT3 (UniProt P40763)	-0.015	-0.003	-0.097	-0.216	-0.141	0.026	-0.027	0.013	-0.172	0.024	-0.001	-0.047	-0.2	-0.092	0.089	0.101	0.062	0.103	-0.036	-0.016
SUOX (UniProt P51687)	-0.084	-0.181	0.063	0.013	0	-0.066	-0.015	0.063	0.019	0.032	-0.031	-0.022	0.025	-0.005	-0.014	-0.124	-0.017	-0.021	-0.027	0.014
STARD7 (UniProt Q9NQZ5)	-0.043	0.109	-0.057	0.081	-0.035	0.094	0.021	-0.007	-0.026	0.032	-0.048	-0.113	-0.088	0.012	0.008	0.114	0.073	-0.011	0.341 (active)	-0.089
TMBIM1 (UniProt Q969X1)	0.068	-0.07	0.168	-0.044	-0.01	0.149	-0.06	-0.105	-0.318	0.025	0.079	-0.229	-0.008	-0.259	0.062	-0.034	-0.208	0.067	-0.149	0.021
SLC6A6 (UniProt P31641)	-0.001	-0.018	0.064	-0.015	-0.069	0.068	-0.011	-0.006	0.002	0.024	-0.099	0.03	0.024	-0.19	-0.031	-0.059	0.065	0.039	0.086	0.269 (active)
STK25 (UniProt O00506)	-0.015	-0.055	-0.083	0.257 (active)	-0.133	-0.033	0.008	0.007	0.042	-0.013	-0.029	-0.06	-0.136	-0.08	-0.016	0.042	-0.026	0.078	-0.064	-0.034
SLC30A10 (UniProt Q6XR72)	-0.019	-0.148	0.029	-0.061	0.016	0.043	0.078	-0.026	0.067	-0.007	-0.035	0.088	0.084	0.133	-0.003	-0.215	-0.008	-0.05	-0.005	-0.432 (active)
STARD3NL (UniProt O95772)	0.011	-0.008	-0.007	0.027	0.075	-0.001	-0.048	0.025	-0.064	-0.006	0.018	-0.104	-0.413 (active)	-0.031	0.093	0.037	0.004	0.044	-0.013	0.035
STXBP5 (UniProt Q5T5C0)	-0.032	0.017	0.003	-0.025	-0.06	-0.003	0.021	-0.026	-0.049	-0.021	0.006	-0.022	-0.145	-0.033	-0.011	0.004	0.024	0.041	-0.04	-0.003
STAM2 (UniProt O75886)	-0.067	0.014	0.007	-0.077	0.044	-0.008	0.016	0.009	-0.012	0.019	-0.111	-0.136	-0.133	-0.101	0.012	0.04	0.026	0.049	-0.041	0.064
TLK1 (UniProt Q9UKI8)	-0.071	0	-0.073	-0.399 (active)	-0.028	0.007	0.06	0.026	0.01	0.011	-0.062	-0.074	-0.063	-0.034	0.042	0.027	0.049	-0.002	0.002	-0.074
STK39 (UniProt Q9UEW8)	-0.09	0	-0.076	-0.028	-0.108	-0.016	-0.008	-0.032	-0.031	-0.083	-0.064	0.034	-0.146	-0.028	0.069	0.063	0.051	0.003	0.003	-0.072
STX17 (UniProt P56962)	-0.049	-0.028	0.028	-0.057	-0.027	-0.051	0.071	0.002	-0.012	0.074	0.027	-0.073	-0.096	0.126	-0.001	-0.02	0.254	0.087	-0.026	-0.059

— the supplement of paper PMC10849652
